Here are results for 58 molecules from ChEMBL document CHEMBL4513216, “Probing the Open Global Health Chemical Diversity Library for Multistage-Active Starting Points for Next-Generation Antimalarials” (ACS Infect Dis, 2020).

The structures appear in SMILES notation. About 8,600 (12%) of roughly 69,000 compounds showed an effect of 50% or more. The list comes from a sample in which strong results are over-represented; it also holds similar structures and randomly drawn compounds.

This test relates to Plasmodium berghei. The experiment in a line: Screen against P. berghei liver stage (PbLuc), transformed with Luciferase, at 10uM. It is filed as functional, HepG2. To be noted: tested at 10 uM.
Consider `O=C1NCCN(C(=O)CN2CCOC2=O)C1c1cccc(F)c1` (stereo not drawn), for which the INHIBITION stood at 32%.
With `O=C(N1CCCC1)N1CCO[C@H]2[C@@H](OCc3cccnc3)CC[C@@H]21`, the INHIBITION is recorded as -26.5%.
Regarding `O=C(c1ccncc1)N1C[C@H]2CC[C@@H](C1)N(S(=O)(=O)c1cccnc1)C2`, the INHIBITION is listed as -66.4%.
For the molecule `CCCNCc1cc2c(C)cc(C)cc2n2c(=O)n(C)nc12`, the INHIBITION is 33%.
For `Cc1nc(CN2C[C@@H](NC(=O)C3CCC3)[C@H]3COC[C@H]32)cs1`, the INHIBITION is -10.5%.
For `COC(=O)c1cccc(NS(=O)(=O)c2cnc(NC(C)=O)s2)c1` the value was 22.9%; for `CC(C)CN1CCCn2nc(CNC(=O)CN3CCOC3=O)cc2C1`, 7.92%.
As for `O=C(CCc1ccccn1)NC1CCN(c2cccc(Cl)c2)C1` (stereo not drawn), the INHIBITION was found to be 46.4%.
As to `COc1cccc(-c2cc(C(=O)NCCCn3nc(C)cc3C)[nH]n2)c1`, the INHIBITION stood at -68.9%.
For the molecule `Cc1cnc(N2CCOC3(CCCN(c4ncccn4)C3)C2)nc1` (stereo not drawn), the INHIBITION worked out at 0.804%.
Take `CC(C)(C)c1n[nH]cc1CNC1CCC(C(F)(F)F)CC1` (stereo not drawn): the INHIBITION is given as -32.6%.
As for `O=C(C1CCOCC1)N1C[C@@H]2C[C@@H](c3nc(C4CC4)cs3)O[C@@H]2C1`, the INHIBITION was found to be 31.8%.
For `CC(=O)c1cccc(OC(C)C(=O)Nc2cnn(CCN(C)C)c2)c1` (stereo not drawn), the INHIBITION was found to be 34.2%.
For `CN1CCN([C@@H]2CCN(C3CCOC3)[C@H]2Cc2cnn(C)c2)CC1` (stereo partly drawn) the value was 24.9%; for `COc1cccc(CN2CCCCCC2c2cccs2)c1O` (stereo not drawn), 33.2%; for `NC(=O)C(NCCc1ccc(Cl)s1)c1ccccc1` (stereo not drawn), -35.8%.
`Cc1n[nH]c(C)c1NC(=O)CN1CCc2c(nc(C(C)C)n2C)C1`: the INHIBITION came to -2.48%.
For the molecule `Cn1cccc1C(=O)N1CCO[C@@H]2CN(Cc3nccs3)C[C@@H]2C1`, the INHIBITION amounted to -28.5%.
`O=C(c1ccccn1)N1CCC2(COc3ncccc3S(=O)(=O)N2)C1` (stereo not drawn): the INHIBITION is recorded as 67.3%.
With `COCCO[C@@H]1CCN(C(=O)c2ccc(C)o2)[C@@H]1Cc1cccnc1`, the INHIBITION stood at 2.3%.
With `c1ccc(Cn2cc(CNC3CCc4ncnn4C3)cn2)cc1` (stereo not drawn), the INHIBITION was 39.5%.
For the molecule `CCOc1ccc2ccccc2c1CNCC1CCNCC1`, the INHIBITION came to 49.2%.
Regarding `C[C@@H]1CN(C(=O)CCN2CCOCC2)CC[C@]1(C)O`, the INHIBITION is reported as 55%.
Take `Cc1nc(CN2CCN(S(=O)(=O)N3CCOCC3)CC2)oc1C`: the INHIBITION was 31.2%.
For the molecule `CCCC(=O)N1CCC(c2nc(O)c3c(n2)CCN(C2CCCC2)C3)C1` (stereo not drawn), the INHIBITION is listed as 17.1%.
Consider `O=C(N1CCCC1)N1CCc2onc(COc3cccnc3)c2C1`, for which the INHIBITION is reported as 20.6%.
Regarding `Cc1ccc(CN2CCC3(CCN(S(=O)(=O)c4ccccc4)C3)C2)o1` (stereo not drawn), the INHIBITION was 56.8%.
Turning to `COC(=O)c1cc(C(=O)N2CCC(OC)CC2)n(-c2ccccc2)n1`, the INHIBITION was found to be -12.33%.
Turning to `Cc1cc(N2CCN(C3CCSCC3)CC2)n2nc(C)c(C)c2n1`, the INHIBITION is given as 51.4%.
As to `Cc1cccc(CSc2nnc(C)n2CC(N)=O)c1`, the INHIBITION came out at 57.7%.
The same measure for `CCn1cc(CN(C)S(=O)(=O)c2ccc(C(C)C)cc2)cn1`: 26.7%; for `CCOc1cccc(CNCc2ccc(NC(=O)NC(C)C)cc2)c1`: -18%; for `CCC1CN(C(=O)c2ccc(=O)[nH]n2)CCC(=O)N1Cc1ccccc1` (stereo not drawn): 25%.
As to `CCOCc1nc(N2CCOCC2)sc1C(=O)NCCCc1ccco1`, the INHIBITION was 24.5%.
For the molecule `O=C(NCC1OCCc2cn(CC3CCOCC3)nc21)c1ccncc1` (stereo not drawn), the INHIBITION is 32.2%.
Regarding `CCCc1nc(N2CCCC3(CCNC3)C2)c2cnn(C)c2n1` (stereo not drawn), the INHIBITION was 47.1%.
Regarding `COc1ccc(C(C)N2CCC(OC)CC2)cc1Cl` (stereo not drawn), the INHIBITION was determined as 42.4%.
For `Nc1nc(CCC(=O)N2C[C@H](c3ccccc3)[C@@H](N)C2)cs1`, the INHIBITION was 51%.
In the case of `COCc1nn(C(C)C)c2c1CCN(Cc1ccoc1)C2`, the INHIBITION is -76.7%.
With `CCN1C(=O)C(C)(C)c2cc(NC(=O)c3ccn(CC)n3)ccc21`, the INHIBITION is reported as -42.9%.
For `c1cnc(N2CCc3onc(CN4CCOCC4)c3C2)cn1`, the INHIBITION is recorded as 12.6%.
In the case of `CSc1ccccc1C(=O)N1CCOC(CCN(C)C)C1` (stereo not drawn), the INHIBITION was 12.1%.
For `N#Cc1cc(F)c(NCCc2ccc(S(N)(=O)=O)cc2)c(F)c1` the value was 37.8%.
As for `c1ccc2c(CC3CN(Cc4nccs4)CCO3)cccc2c1` (stereo not drawn), the INHIBITION turned out to be 53.3%.
For `CC(C)Cc1nc(CSC2CCCN(c3cnn(C)c3)C2=O)no1` (stereo not drawn) the value was 20.1%.
As to `COc1cccc2ccn(CC(=O)NCCC(C)C)c12`, the INHIBITION was found to be 9.04%.
For the molecule `Cc1nccn1CCCn1cncc1-c1ccc2c(c1)CC(C)N2C` (stereo not drawn), the INHIBITION is given as 62.4%.
As for `CS(=O)(=O)N1CC(c2ncn3ccccc23)C1`, the INHIBITION is recorded as 70.4%.
Regarding `Cc1nn2c(N3CCCC(C(N)=O)C3)cc(-c3ccccc3)nc2c1C` (stereo not drawn), the INHIBITION is listed as -32.2%.
The same measure for `CC(c1nc(C2CC2)no1)N1CCN(CCc2ccncc2)CC1` (stereo not drawn): -45.9%.
The same measure for `CCOC(=O)C1(Cc2cccc(OC)c2)CCCN(Cc2ncc[nH]2)C1` (stereo not drawn): 41.2%; for `CC(Nc1ncnc2c1CCNC2)c1ccc(C(C)(C)C)cc1` (stereo not drawn): 65%.
In the case of `COc1cc(C(=O)O)cc(I)c1OCC(=O)NCCc1ccccc1`, the INHIBITION turned out to be 25.5%.
Take `Cc1ccc(S(=O)(=O)n2ccc(C(=O)NCC(F)(F)F)c2)cc1`: the INHIBITION was determined as 53.8%.
`CCS(=O)(=O)NCc1cccnc1N1CCCC(O)C1` (stereo not drawn): the INHIBITION is 89.1%.
For `COCCN(Cc1cccc(OCCO)c1)Cc1ccccc1F` the value was 13%.
As to `N#CCc1ccc(NC(=O)N[C@H](CO)Cc2ccc(O)cc2)cc1`, the INHIBITION stood at 11.6%.
For `Cn1ccnc1CN1CCC2(CC(=O)N(c3ccc4c(c3)OCO4)C2)C1` (stereo not drawn) the value was 4.27%.
